High-throughput results (PubChem)
The list is not random: actives were taken first. Their share in the collection is about 2.3%.
CHRM1 agonist – human M1 muscarinic receptor agonists, primary screen, Fluo-8 calcium fluorescence, CHO-K1 cells, HTS. Muscarinic acetylcholine receptor M1 (Homo sapiens), P11229. CHO-K1 hM1, agonist mode; 0% DMSO, 100% acetylcholine EC100. activation, % at 3 µM. 360,000 compounds, 0.33% hits;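 active = activation above the run's mean compound activation plus 3 SD, cut at about 16% in these data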;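 also: peak over basal fluorescence ratio within a 140 s kinetic read after compound addition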
Target sequence (P11229 whole entry, looked up): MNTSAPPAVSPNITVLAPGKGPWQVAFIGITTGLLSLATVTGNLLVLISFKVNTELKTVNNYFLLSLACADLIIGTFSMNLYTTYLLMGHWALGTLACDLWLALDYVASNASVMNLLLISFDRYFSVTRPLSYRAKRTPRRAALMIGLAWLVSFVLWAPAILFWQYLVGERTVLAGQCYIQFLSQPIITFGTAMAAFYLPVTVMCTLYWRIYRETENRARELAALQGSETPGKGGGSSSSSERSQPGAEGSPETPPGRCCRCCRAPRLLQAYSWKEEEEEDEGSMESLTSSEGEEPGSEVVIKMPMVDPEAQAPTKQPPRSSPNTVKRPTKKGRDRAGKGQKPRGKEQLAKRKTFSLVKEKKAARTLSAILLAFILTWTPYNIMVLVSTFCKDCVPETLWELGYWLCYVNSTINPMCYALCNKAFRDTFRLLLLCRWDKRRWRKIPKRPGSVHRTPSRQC
M1 ag parental – counter-screen for M1 agonists: effect in parental CHO-K1 cells; activation, % at 3 µM; Fluo-8 calcium fluorescence; scaled to maximal ATP response, vehicle zero; 360,000 compounds, 0.48% hits; in the data active = activation above about 15%;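 also: untransfected CHO-K1 host cells lacking M1 receptor as counterscreen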
CHRM1 antagonist – human M1 muscarinic receptor antagonists, primary screen, CHO-K1 cells, Fluo-8 calcium fluorescence, 1536-well; Muscarinic acetylcholine receptor M1 (Homo sapiens), P11229; CHO-K1 hM1, ACh EC80 antagonist; inhibition, % at 3 µM; 360,000 compounds, 1.3% hits;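 active = percent inhibition above its own plate's cutoff, namely the mean of that plate's compound wells plus 3 SD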;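 also: peak over basal fluorescence ratio during 140 s after agonist addition; 0% = ACh EC80 plus DMSO and 100% = DMSO alone without agonist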
CHRM1 PAM – human M1 muscarinic receptor positive allosteric modulators, primary screen, CHO-K1 cells, Fluo-8 calcium fluorescence, 1536-well. CHO-K1 hM1, ACh EC20; 0% = ACh EC20, 100% = maximal ACh. activation, % at 3 µM. 360,000 compounds, 0.088% hits. AID 588819, 2011; in the data active = activation above about 19%, passing the limit was not always enough
CHO-K1 Ca antag – M1 antagonist counterscreen hit in parental CHO-K1 cells | ATP-induced calcium, Fluo-8 fluorescence | inhibition, % at 3 µM | 360,000 compounds, 0.6% hits | AID 602250;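 active = inhibition above a per-plate cutoff, the plate's mean sample inhibition plus 3 SD, cut at about 24% in these data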;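 also: 0% = DMSO plus EC80 ATP and 100% = DMSO alone without ATP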
M1 PAM parental – nonselective calcium activators in parental CHO-K1 cells, primary screen, counter-screen for M1 PAM project, cell-based, Fluo-8 calcium fluorescence, full deck, 1536-well; ATP EC20; 0% at ATP EC20, 100% at ATP max; activation, % at 3 µM; 360,000 compounds, 0.02% hits; AID 602247, 2012;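 active = activation above the run cutoff, the mean activation of all test compounds plus 3 SD, cut at about 40% in these data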;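 also: peak over basal fluorescence ratio in a 140 s read after ATP addition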
The depositor's hits bear a star; . = no result shown.

SMILES | CHRM1 agonist | M1 ag parental | CHRM1 antagonist | CHRM1 PAM | CHO-K1 Ca antag | M1 PAM parental
CCOC(=O)Cn1c(COc2ccccc2OC)[n+](C)c2ccccc21 | -9 | 0 | 6 | -3 | 1 | -7
O=C(CSc1nnc(C2CC2)n1C1CC1)N1CCN(c2ccc(O)cc2)CC1 | -3 | 0 | -20 | 9 | 1 | 15
CC(C)C(C(=O)Nc1nccs1)c1ccc(Cl)cc1 (stereo not drawn) | -8 | 2 | 6 | -13 | -19 | 26
O=C(CN1CCN(c2ccccc2O)CC1)NC(=O)NCc1ccco1 | 2 | 0 | 3 | 0 | 19 | -12
Cc1c(C=C(C#N)c2ccc([N+](=O)[O-])cc2)c(=O)n(-c2ccccc2)n1C | -7 | 0 | 30* | -21 | -9 | 9
CCCn1c(=O)[nH]c2ccccc21 | 1 | 1 | -1 | 5 | 5 | 8
CSc1ccc(CN(C)C(=O)C(Cc2ccccc2)NC(=O)c2ccccc2)cc1 (stereo not drawn) | 0 | 8 | 44* | -14 | 2 | 7
COc1ccc(S(=O)(=O)NCCSCc2ccco2)cc1 | -3 | 0 | 4 | 4 | 28* | -7
C[C@H](CO)N1C[C@H](C)[C@@H](CN(C)S(C)(=O)=O)Oc2ccc(NC(=O)CCN3CCOCC3)cc2C1=O | -2 | 0 | -9 | 5 | -13 | 12
O=C(NCCN1CCCCC1)/C(=C/c1ccco1)NC(=O)c1ccccc1 | -2 | 0 | -28 | 31* | -18 | 15
O=c1c2ccc(F)cc2sn1-c1ccccc1 | 16* | 11 | -12 | -1 | -2 | 4
COC(=O)[C@@]1(C)[C@H]2C(=O)N(C)C(=O)[C@H]2[C@H]2CN=C(SC)N21 | -1 | 0 | -19 | 11 | -16 | 20
COc1ccc(S(=O)(=O)N2CCOCC2)cc1NC(=O)CCNC(=O)c1ccc([N+](=O)[O-])cc1 | -3 | 0 | 11 | 0 | 8 | -19
COC(CNC(=O)c1ccc2c(c1)ncn2-c1ccc(C)cc1C)OC | -5 | 18* | -5 | 9 | -1 | -2
CC(C)S(=O)(=O)c1csc(C(=O)Nc2ccc(F)cc2)c1N | 7 | 21* | -5 | 9 | 4 | 14
CC(C)c1ccc(CCNC(=O)c2cccc(S(=O)(=O)N3CCN(C)CC3)c2)cc1 | 3 | 16* | -2 | -2 | -2 | 10
C=CCCCCCCCCC(=O)NNC1CC(=O)N(c2ccccc2)C1=O (stereo not drawn) | -1 | 1 | -8 | 4 | -2 | 19
Nc1[nH]ncc1-c1ccccc1 | -7 | 0 | -6 | 7 | -11 | 23
C[C@@H]1CN([C@H](C)CO)C(=O)c2cc(C#Cc3ccccc3F)cnc2O[C@@H]1CN(C)S(=O)(=O)c1ccccc1F | -3 | 0 | 9 | -7 | 25* | -11
Cc1cc(SCn2nnc3ccccc3c2=O)nc2ccccc12 | -4 | 0 | -3 | 12 | -4 | 15
O=C(Nc1ccccc1)N1CCCC(c2nc(-c3ccc(F)cc3)no2)C1 (stereo not drawn) | -4 | 1 | -17 | 2 | -7 | 17
COc1ccccc1/C=C/CN1CCCC(CO)(Cc2cccc(Cl)c2)C1 (stereo not drawn) | 0 | 3 | 56* | -17 | 12 | -16
O=S(=O)(c1ccc(OC(F)(F)F)cc1)N1CCCC(N2CCOCC2)C1 (stereo not drawn) | -4 | 0 | 1 | -4 | 1 | -5
CCOC(=O)N1CCC(N2CCN(C3CCCC3)C(CCO)C2)CC1 (stereo not drawn) | -13 | 1 | 47* | -35 | -6 | 26
COc1cc(NC(=O)CCc2nnc3ccc(N4CCN(C)CC4)nn23)cc(OC)c1 | -5 | 4 | 1 | 4 | -4 | 7
SMILES | CHRM1 agonist | M1 ag parental | CHRM1 antagonist | CHRM1 PAM | CHO-K1 Ca antag | M1 PAM parental
CCN(C(=O)CSc1nnc(SC(C)C)s1)C1CCS(=O)(=O)C1 (stereo not drawn) | -6 | 2 | -10 | 11 | -18 | 18
COc1ccc(N2CCN(c3ccc(C(=O)O)cc3[N+](=O)[O-])CC2)cc1 | -2 | 1 | -15 | 15 | -18 | 19
CCCCCC[n+]1ccccc1/C=C/c1ccc(N(C)C)cc1 | 30* | 36* | 74* | -33 | 51* | -7
Cc1ccc(NC(=O)c2cc([N+](=O)[O-])ccc2N2CCCC2)cc1 | -3 | 17* | 6 | -2 | 1 | 17
C/C=C/c1ccc(OCC(=O)Nc2ccncc2)c(OC)c1 | -1 | 15* | 14 | -9 | 17 | -1
CC(=O)c1ccc(OCc2cc(C(=O)N3CCC(Oc4ccccc4C)CC3)no2)cc1 | -2 | 2 | 0 | -6 | -12 | -15
N#Cc1c(-c2cccs2)cc(-c2cccs2)[nH]c1=O | -3 | 2 | -15 | 10 | -47 | 40*
COc1ccccc1-n1cnnc1SCC(=O)Nc1nc(C)c(Cl)cc1Cl | -4 | 3 | -18 | 12 | -16 | 31
OC[C@H]1O[C@@H](n2cnc3c(NCc4ccco4)ncnc32)[C@H](O)[C@@H]1O | 35* | 0 | -14 | -15 | -4 | 4
O=C(NC1CCCCC1)C(=O)c1c(-c2ccccc2)[nH]c2ccccc12 | -4 | 0 | -5 | 1 | 27* | -11
NC(=O)c1ccsc1NC(=O)COC(=O)Cc1ccccc1Cl | 5 | 19* | 29 | -19 | 11 | -3
CC(C)C1C(=O)N(Cc2cn(Cc3ccco3)nn2)CCS(=O)(=O)N1Cc1ccc(-c2ccc(F)cc2)cc1 (stereo not drawn) | -4 | 1 | 1 | 1 | 2 | 6
CC1(C)CC(=O)C2=C(C1)Nc1ccccc1NC2c1ccc([N+](=O)[O-])cc1 (stereo not drawn) | 0 | 7 | -10 | 12 | -16 | 18
COc1ccc(/C=C/C(=O)OCC(=O)Nc2cc(C(N)=O)cc(C(N)=O)c2)cc1 | -7 | 11 | -8 | 11 | 25* | -15
O=C(CSc1nnc(-c2cccnc2)n1-c1ccc(SC(F)F)cc1)N1CCCc2ccccc21 | -8 | 0 | 2 | 8 | 24* | -13
COc1ccc(C(C(=O)NCC2CCCO2)N(C(=O)CNC(=O)c2ccco2)c2ccccc2)cc1OC (stereo not drawn) | -2 | 0 | -1 | 2 | 1 | 2
COc1ccccc1C1CCN(Cc2cccc(C(=O)N3CCC(O)CC3)c2)CC1 | 3 | 0 | 25 | -8 | 2 | -5
CCNC(=S)NC1CC2CCCC(C1)N2Cc1ccc(C)cc1 (stereo not drawn) | -8 | 1 | 69* | -29 | -5 | 11
COc1cccc2sc(Nc3nnc(-c4ccccc4Cl)o3)nc12 | 1 | 0 | -4 | 1 | 29* | -9
